Measurements from PubChem BioAssay (NCI).
Compounds without any hit were thinned out: in the full panel of roughly 83,000, 20% have a hit.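 Plates (96-well) were seeded with cells, treated with compound at one concentration, and incubated for 48 hours before percent growth was determined.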 Unmarked numbers belong to inactive results. Active and inactive are the calls of the source. How the source made its calls: active means growth percent below 10; inactive means the rest.

test system: RPMI-8226 leukemia; experiment: NCI-60 one-dose screen, 48 h (100 = growth as untreated, 0 = no growth, -100 = all killed); settings: 10 µM unless noted

| SMILES | growth |
| --- | --- |
| N#CC1=C(N)Oc2c(ccc3ccccc23)C1c1ccccc1Cl (stereo unspecified) | 30.1% |
| O=C(CSc1nc2ccccc2[nH]1)NCc1ccccc1 | 101% |
| COc1ccc(-c2nc(S(=O)(=O)c3ccccc3)c(S(=O)CC(=O)N3CCC(C)CC3)o2)cc1 (stereo unspecified) | -14.6% (active) |
| COc1cc(C2C3=C(COC3=O)N(CCO)c3cc4c(cc32)OCO4)cc(OC)c1OC (stereo unspecified) | 15.2% |
| N#Cc1c(-c2ccccc2)nc2c(c(-c3ccccc3)nn2-c2ccccc2)c1-c1ccc(O)cc1 | 12.9% |
| CC(=O)[C@H]1CCC/C=C/[C@@H]2C[C@H](O)C[C@H]2[C@H](O)/C=C/C(=O)O1 | 14.2% |
| O=C1/C=C/[C@@H](O)[C@@H]2C[C@@H](O)C[C@H]2/C=C/CCC[C@H](CCc2cccc3ccccc23)O1 | 22% |
| CC(C)(C)[Si](C)(C)OC1[C@@H](O[Si](C)(C)C(C)(C)C)[C@@H](CNC(=O)NC(=O)CCl)O[C@H]1n1cnc2c(NC(=O)Nc3ccccc3)ncnc21 (stereo partly specified) | 16.7% |
| COc1cc(CC(=O)n2ncc3ccc(N)cc32)cc(OC)c1OC | 100% |
| O=C1C=CC(=O)N1c1cccc(Cl)c1 | 95.6% |
| CN(CCN(C)c1ccc(C(=N)N)cc1)c1ccc(C(=N)N)cc1 | 46.8% |
| O=C1/C=C/[C@@H](O)[C@@H]2C[C@@H](O)C[C@H]2/C=C/CCC[C@H](CCc2ccc3ncccc3c2)O1 | 17.7% |
| C#Cc1cccc(NC(=O)Nc2cccc(NC(=O)CCl)c2)c1 | 9.12% [8.25 µM] (active) |
| CCNc1nc2ccc(Nc3ccnc4cc(Cl)ccc34)cc2[nH]1 | 86.7% |
| O=[N+]([O-])c1ccc(N=Nc2cc(S(=O)(=O)O)c3cccc(S(=O)(=O)O)c3c2O)cc1 | 104% |
| O=C1Nc2ccccc2/C1=C\c1c(-c2ccccc2)nc2ccccn12 | 66% |
| COc1cc(/C=C\c2cc(OC)c(OC)c(OC)c2)cc(N)c1OC | 89.7% |

test system: OVCAR-8 ovarian; experiment: as above; settings: 10 µM unless noted

| SMILES | growth |
| --- | --- |
| Cc1c(C)c([N+](=O)[O-])c(C)c([N+](=O)[O-])c1C | 104% |
| CC(c1ccccc1)C(C(=O)c1ccccc1)c1ccccc1 (stereo unspecified) | 63.7% |
| COc1cc(NC(=O)CSc2nc3ccc(C)cc3c(=O)n2Cc2ccccc2)cc(OC)c1OC | 41.3% |
| CSc1nc2sc3cccc(Cl)c3n2c(=N)c1C#N | 99.3% |
| CCN(c1ccccc1)S(=O)(=O)c1cc([N+](=O)[O-])ccc1Cl | 79.8% |
| COC1=CC(=O)c2ccccc2C1=O | 65.4% |
| COC(=O)c1ccc2c(c1)[n+](=O)c(C(C)=O)c(C(F)(F)F)n2[O-] | 9.07% (active) |
| COc1cc(/C=C/C(=O)c2nc3cc(F)ccc3nc2C)cc(OC)c1OC | 36% |
| Cc1nc2ccc(Cl)cn2c1-c1nnc(SCc2ccc([N+](=O)[O-])cc2)o1 | 36.8% |
| COc1ccc(/C=C/C(=O)Nc2cc(/C=C\c3cc(OC)c(OC)c(OC)c3)cc(OC)c2OC)cc1OC | 34.2% |
| N#C/C(=C\c1cccc(C#N)c1)c1ccccc1 | 111% |
| C[C@H]1[C@H]2[C@H]3CC[C@@H]4[C@@]5(C)CC[C@H](O)C(C)(C)[C@@H]5CC[C@@]4(C)[C@]3(C)CC[C@]23CO[C@]1(C)[C@@H](C(=O)/C=C\c1ccco1)C3 | 99.3% |
| COc1cc2cc(Oc3cccc(NC(=O)Nc4cc(C(F)(F)F)cc(C(F)(F)F)c4)c3)c(C)nc2cc1OC | 14.2% |
| Cc1ncc(C(=O)Nc2ccc(CN3CCN(C)CC3)c(C(F)(F)F)c2)cc1C#Cc1cnc(N)cc1C#N | -66.4% (active) |
| Cc1ccc(-n2nc3c(c(C#N)c2=O)CC(c2ccccc2[N+](=O)[O-])C([N+](=O)[O-])=C3O)cc1 (stereo unspecified) | 90.2% |
| N#CC1=C(N)Oc2c(ccc3ccccc23)C1c1ccccc1Cl (stereo unspecified) | 7.5% (active) |
| O=C(CSc1nc2ccccc2[nH]1)NCc1ccccc1 | 104% |

| SMILES | growth |
| --- | --- |
| COc1ccc(-c2nc(S(=O)(=O)c3ccccc3)c(S(=O)CC(=O)N3CCC(C)CC3)o2)cc1 (stereo unspecified) | 33.9% |
| COc1cc(C2C3=C(COC3=O)N(CCO)c3cc4c(cc32)OCO4)cc(OC)c1OC (stereo unspecified) | 28.4% |
| CC(=O)[C@H]1CCC/C=C/[C@@H]2C[C@H](O)C[C@H]2[C@H](O)/C=C/C(=O)O1 | 11.3% |
| O=C1/C=C/[C@@H](O)[C@@H]2C[C@@H](O)C[C@H]2/C=C/CCC[C@H](CCc2cccc3ccccc23)O1 | 17.7% |
| COc1cc(CC(=O)n2ncc3ccc(N)cc32)cc(OC)c1OC | 104% |
| Cc1cc2c(c(C)c1Cl)C(=O)/C(=C/c1ccc(O)c(O)c1)O2 | 99.8% |
| O=C1C=CC(=O)N1c1cccc(Cl)c1 | 107% |
| COC(=O)C(CC=O)C(=O)C(=O)Nc1cccc(C(F)(F)F)c1 (stereo unspecified) | 90.5% |
| CN(CCN(C)c1ccc(C(=N)N)cc1)c1ccc(C(=N)N)cc1 | 107% |
| O=C1/C=C/[C@@H](O)[C@@H]2C[C@@H](O)C[C@H]2/C=C/CCC[C@H](CCc2ccc3ncccc3c2)O1 | 18% |
| C#Cc1cccc(NC(=O)Nc2cccc(NC(=O)CCl)c2)c1 | -7.18% [8.25 µM] (active) |
| CCNc1nc2ccc(Nc3ccnc4cc(Cl)ccc34)cc2[nH]1 | 75.8% |
| N#CC(C(=O)/C(=N/NC(=O)c1ccccc1O)C(C#N)c1ccccc1)c1ccccc1 (stereo unspecified) | 52.3% |
| O=[N+]([O-])c1ccc(N=Nc2cc(S(=O)(=O)O)c3cccc(S(=O)(=O)O)c3c2O)cc1 | 108% |
| C=CCn1c(-c2ccc(-c3nc4ccc(C)cc4[nH]3)cc2)n[nH]c1=S | 94.4% |
| O=C1Nc2ccccc2/C1=C\c1c(-c2ccccc2)nc2ccccn12 | 68.9% |
| COc1cc(/C=C\c2cc(OC)c(OC)c(OC)c2)cc(N)c1OC | 89.3% |
